Compound activity: PubChem BioAssay, several laboratories
Sampled rows, rich in hits. Any-hit rate of the full collection: about 3.1%.
Mcl1 Noxa PPI = disrupts binding of human Mcl-1 to Noxa peptide; TR-FRET Mcl-1/Noxa peptide binding, 2 h; inhibition, % at 21.7 µM; AID 1022; 220,000 compounds, 1.5% hits; Q07820;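 active = compounds that cut the protein-peptide binding signal by more than 50% relative to plate controls in a single-dose test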;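 also: His-tagged Mcl-1 with rhodamine Noxa BH3 peptide and terbium anti-His antibody; 0% = Mcl-1 plus Noxa peptide wells and 100% = peptide-only wells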
Mcl1 Bid PPI = disrupts binding of human Mcl-1 to Bid peptide | Q07820 | TR-FRET Mcl-1/Bid-Dy647 peptide binding, 1536-well | inhibition, % at 21.7 µM | 220,000 compounds, 0.97% hits | AID 1021;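 active = compounds that cut the binding signal by more than half at the single screening dose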;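 also: His-tagged Mcl-1 with europium anti-His antibody binding Bid BH3 peptide; 0% = Mcl-1 plus peptide wells and 100% = peptide-only wells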
14-3-3 Bad inh = disrupts binding of bovine 14-3-3 zeta to phospho-Bad peptide; TR-FRET 14-3-3zeta/Dy647-pBad peptide displacement, 1 h; inhibition, % at 21.7 µM; 220,000 compounds, 0.71% hits; AID 781;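 active = inhibition above about 70%, limit read from the data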;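 also: 0% = full 14-3-3 plus peptide FRET controls and 100% = background without 14-3-3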
Target sequence (P63103 whole entry, looked up): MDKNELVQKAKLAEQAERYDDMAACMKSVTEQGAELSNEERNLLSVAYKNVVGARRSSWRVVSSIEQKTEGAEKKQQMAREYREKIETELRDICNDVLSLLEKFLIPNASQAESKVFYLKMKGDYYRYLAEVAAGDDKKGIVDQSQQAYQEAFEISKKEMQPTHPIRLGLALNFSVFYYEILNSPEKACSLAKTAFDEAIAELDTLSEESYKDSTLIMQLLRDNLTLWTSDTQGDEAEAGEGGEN
Bim-Mcl-1 = human Bim-Mcl-1 interaction inhibition | Q07820 | Bead-based flow cytometry, Bim peptide-Mcl-1 binding | inhibition, % at 10 µM | 190,000 compounds, 0.1% hits; in the data active = inhibition above about 40%;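 also: 0% = no compound tracer wells and 100% = peptide blocker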
p47phox inh = p47phox (human) inhibition | P14598 | p47phox/p22phox peptide binding, fluorescence polarization, 2 h | inhibition, % at 24.7 µM | 220,000 compounds, 0.53% hits | AID 1274;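 active = inhibition above about 30%, limit read from the data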;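 also: 0% = p47phox with labelled peptide and 100% = labelled peptide alone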
Target sequence (P14598 whole entry, looked up): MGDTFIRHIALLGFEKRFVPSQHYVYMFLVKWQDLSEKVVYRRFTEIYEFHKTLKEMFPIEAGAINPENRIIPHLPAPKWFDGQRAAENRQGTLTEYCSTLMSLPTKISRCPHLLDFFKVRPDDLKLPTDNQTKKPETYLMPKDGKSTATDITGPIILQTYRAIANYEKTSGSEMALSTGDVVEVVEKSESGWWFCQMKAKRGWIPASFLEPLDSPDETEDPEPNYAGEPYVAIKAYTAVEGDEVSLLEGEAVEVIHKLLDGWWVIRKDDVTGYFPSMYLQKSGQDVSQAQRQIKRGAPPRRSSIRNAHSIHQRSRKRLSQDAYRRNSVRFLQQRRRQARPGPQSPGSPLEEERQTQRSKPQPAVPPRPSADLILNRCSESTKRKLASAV
* = called active by the depositor; nt = no result given; [ ] = dose if it differs, or a comment.

SMILES | Mcl1 Noxa PPI | Mcl1 Bid PPI | 14-3-3 Bad inh | Bim-Mcl-1 | p47phox inh
C=CCNCCOCCOc1ccc(Cl)cc1C(C)(C)C | 22.5 | 57.8* | 51.8 | -2.0 | -1.9
N#C/C(=C(/O)c1ccc(-c2cccc([N+](=O)[O-])c2)o1)c1nc2ccccc2s1 | 88.3* | 15.1 | 92.4* | -1.0 | 10.5
CN(Cc1cnn(C)c1)Cc1nc(Cc2ccccc2Cl)no1 | 4.5 | -2.4 | -7.5 | 0.0 | 42.9*
O=C(O)c1ccccc1-c1ccc(/C=c2\sc3nc4cc(Br)cnc4n3c2=O)o1 | 90.8* | 77.5* | 36.0 | -2.0 | -12.9
CCS(=O)(=O)N1CCN(CC2CC3C=CC2C3)CC1 (stereo not drawn) | 33.8 | 28.3 | 53.4 | -1.0 | -12.9
CC(C)N1CCN(Cc2ccc(Sc3nncn3C)o2)CC1CCO (stereo not drawn) | -21.5 | -9.5 | -1.8 | nt | -7.3
CNc1ccc(Br)cc(C(=O)/C=C/c2ccc(OC)cc2)c1=O | 62.6* | -2.1 | 0.1 | 5.0 | -13.8
CCOc1cc(CNCCCN2CCOCC2)cc(Br)c1OCC(=O)Nc1cccc(C(F)(F)F)c1 | 18.1 | 21.0 | 79.3* | -1.0 | -16.6
C=CCn1c(SCCOc2ccc(OC)cc2)nnc1C(C)NC(=O)c1ccc(OC)cc1 (stereo not drawn) | 8.5 | -43.8 | -3.9 | -2.0 | -7.0
Cc1ccc(C2CC(C(F)(F)F)n3nc(C(=O)NCCN4CCOCC4)cc3N2)cc1 (stereo not drawn) | -14.3 | -29.8 | 0.8 | 0.0 | -8.0
Cc1ccc(/C=N/n2cc(-c3ccccc3)[nH]c2=S)s1 | 53.6* | -47.1 | -10.9 | -8.0 | -11.6
COC(=O)c1c(-c2c(Cl)cccc2Cl)noc1C(=O)NN | -1.3 | -53.9 | -2.6 | nt | 1.8
CC(C)(O)C#Cc1ccc(CN2CCN(C3CCCC3)C(CCO)C2)cc1 (stereo not drawn) | -14.8 | -19.4 | -8.5 | -1.0 | 0.5
O=C1OC(c2cccs2)=N/C1=C\c1ccc(-c2ccccc2Cl)o1 | 15.9 | -41.8 | -0.8 | 0.0 | 81.2*
Cc1nnc2n1NC(c1ccc(Cl)cc1)C(C(=O)N(C)C1CCCCC1)S2 (stereo not drawn) | 6.8 | 0.1 | 127.4*[fluorescence artefact?] | 4.0 | 8.0
CCOC(=O)C1CCCN(c2nc(C)nc3c2oc2ccccc23)C1 (stereo not drawn) | 22.9 | 14.1 | 82.8* | 0.0 | -4.8
CC(=O)OCC1OC(n2ncc(=O)n(Cc3ccccc3)c2=O)C(OC(C)=O)C1OC(C)=O (stereo not drawn) | 17.6 | -8.1 | -5.0 | 0.0 | 0.9
CCCSc1nc(N)c2c3c(sc2n1)CN(C)CC3 | 31.7 | -35.6 | -1.5 | 0.0 | -10.0
O=C(Nc1cccc(-c2nc3ncccc3o2)c1)c1sc2cc(Cl)ccc2c1Cl | 32.2 | 36.5 | 34.5 | -2.0 | -4.0
CCN1CCCc2cc(CN(CCN3CCOCC3)C(=S)Nc3ccccc3C)ccc21 | 71.9* | -99.1 | -5.9 | -1.0 | -14.3
Cc1ccc(-c2nc(N/N=C/c3ccncc3)c3ccccc3n2)cc1 | 47.6 | 66.0* | 23.4 | 0.0 | -93.2
COc1ccc(OC)c(S(=O)(=O)Nc2ccc(O)c3ccccc23)c1 | 50.5* | -19.6 | 5.8 | 0.0 | -11.5
OC(CN1CCN(c2ccccc2)CC1)c1c[nH]c2ccccc12 (stereo not drawn) | 6.0 | -55.2 | -8.9 | 0.0 | -3.9
O=C1c2ccccc2-c2n[nH]c(=O)c3ccc(N4CCCCC4)c1c23 | 29.8 | -4.9 | -13.4 | 1.0 | -0.4
O=C(/C=C/c1ccc(Cl)c([N+](=O)[O-])c1)Nc1ccc(N2CCCC2)cc1 | 75.0* | -38.6 | -20.4 | -8.0 | 2.5
SMILES | Mcl1 Noxa PPI | Mcl1 Bid PPI | 14-3-3 Bad inh | Bim-Mcl-1 | p47phox inh
CCOC(=O)c1c(NC(=O)CC2SC(N)=NC2=O)sc2c1CCCC2 (stereo not drawn) | 16.6 | -9.9 | 16.6 | -2.0 | -4.3
COC(=O)CCCC(=O)N1CCCC(CNS(=O)(=O)c2ccc(OC)cc2)C1 (stereo not drawn) | 5.9 | -10.9 | 1.7 | 0.0 | 2.0
CCC1CCCCN1S(=O)(=O)c1ccc(S(=O)(=O)N(Cc2ccccn2)CC2CCCO2)cc1 (stereo not drawn) | 90.0* | -14.9 | -6.1 | 1.0 | -6.4
COc1cccc(OCc2nc3ccccc3[nH]2)c1 | -0.4 | -2.5 | 11.9 | -3.0 | -1.8
CC1(c2ccccc2)CC(C)(C)n2c(O)c(C3=NC(=S)NC3=O)c3cccc1c32 (stereo not drawn) | 60.2* | 21.6 | 11.3 | nt | 7.3
CCCCn1nc2cc(C(=O)NCc3cc(C(F)(F)F)cc(C(F)(F)F)c3)ccc2c1OC | 14.9 | -11.0 | nt | -1.0 | -11.3
COc1cc(/C=N/NC(=O)c2ccc(CSc3nncn3C)cc2)cc(OC)c1O | 55.1* | -33.6 | -12.0 | 0.0 | -13.2
O=C(N/N=C\C=C\c1ccco1)c1cc(-c2ccc3ccccc3c2)n[nH]1 | 93.2* | -13.6 | -7.2 | -4.0 | -16.8
O=C1c2cccnc2C(Nc2cccc(F)c2)N1Cc1ccco1 (stereo not drawn) | 3.3 | -24.0 | -8.3 | 0.0 | -12.9
COc1ccc(CN2CCN(C(=O)c3cc(OC)c(OC)c(OC)c3)CC2)cc1OC | 12.8 | 32.5 | 20.7 | 0.0 | -3.7
Cc1ccc(N2CCN(C(=O)c3ccccc3Br)CC2)c(C)c1 | -9.9 | -29.1 | -6.0 | 0.0 | -3.1
Cc1nc(CS(=O)(=O)c2ccccn2)sc1C(=O)NNC(=O)c1ccc(Cl)cc1 | -10.0 | -10.1 | 2.7 | nt | -1.9
Cn1c(N)c(C(=O)COC(=O)c2cc(-c3ccco3)nc3ccccc23)c(=O)n(Cc2ccccc2)c1=O | 106.4* | 15.0 | 1.4 | -2.0 | -64.7
CCOC(=O)N1CCN(Cc2ccccc2F)CC1 | nt | 30.9 | 53.6 | -3.0 | 4.9
N#Cc1c(-c2ccccc2)nc2n1CCS2 | 0.8 | -29.1 | -3.5 | -3.0 | 7.7
CCNC(=O)NC(=O)COC(=O)CCCc1nc2ccccc2s1 | 9.2 | 5.3 | 4.9 | 3.0 | -6.6
CCOC(=O)C1=C(C)NC(=O)C(C(N)=O)C12CCCCC2 (stereo not drawn) | 56.9* | -9.3 | 3.2 | -1.0 | -4.9
CCCCn1nc2cc(C(=O)NCc3ccc(OC(F)(F)F)cc3)ccc2c1OC | 14.5 | -13.4 | 70.8* | -2.0 | -7.0
CC(C)(O)C#Cc1ccc(CN2CCN(C3CCCCC3)C(CCO)C2)cc1 (stereo not drawn) | 81.2* | -38.0 | -4.2 | 0.0 | 1.4
COc1ccc(CCn2c(=S)[nH]c3cc(C(=O)NCc4ccco4)ccc3c2=O)cc1OC | 7.8 | 52.3* | 76.7* | -3.0 | 19.9
CN=c1scc(-c2ccco2)n1/N=C/c1ccc(O)c(O)c1 | 72.9* | -40.5 | -27.2 | -1.0 | -19.6
O=C(N/N=C/C=C\c1ccco1)c1ccccn1 | -5.1 | -37.4 | 2.0 | nt | -6.5
Cc1ccccc1-n1c(C)nnc1SCC(=O)NC1CCCc2ccccc21 (stereo not drawn) | 8.0 | 16.3 | 92.3*[fluorescence artefact?] | 2.0 | -1.2
COc1cccc(CNC(=O)CCC2CCCN(C(=O)C3CCOCC3)C2)c1 (stereo not drawn) | 3.5 | -22.8 | -0.5 | -2.0 | 0.0
Cc1ccc(NCc2ccccc2O)cc1 | 7.2 | -103.0 | nt | -1.0 | 8.1
Clc1ccc2nc(CN3CCCCC3)cn2c1 | 9.2 | -2.2 | 35.8 | -3.0 | 0.9
O=C1CC(NNc2ccccc2)C(=O)N1c1ccc(N2CCCCC2)cc1 (stereo not drawn) | 14.8 | -41.6 | -1.6 | -1.0 | -4.3
Cc1cc(C)c(OCC(=O)Nc2ccccc2N2CCOCC2)c(C)c1 | -3.5 | -28.8 | -9.0 | -1.0 | 41.4*
CCOC(=O)C1=C(CP(=O)(c2ccccc2)c2ccccc2)NC(=O)NC1c1ccc(Cl)cc1 (stereo not drawn) | -2.7 | 7.3 | 2.2 | -3.0 | -6.4
